Screening results (PubChem)
3CLpro inhibitor: SARS-CoV 3CLpro protease inhibitors, primary screen, biochemical, quenched FRET; Replicase polyprotein 1ab (Severe acute respiratory syndrome coronavirus), P0C6X7; recombinant SARS-CoV 3CLpro, quenched FRET peptide cleavage; inhibition, % at 6 µM; actives 0.14% (n = 290,000); AID 1706, 2009; in the data active means inhibition above about 12%
CCHF vOTU inh: CCHFV vOTU protease inhibitors, primary screen, biochemical, Pep-AMC substrate, fluorescence | AID 651958, 2012 | inhibition, % at 11.5 µM | Crimean-Congo hemorrhagic fever virus L polyprotein viral ovarian tumor (vOTU) protease … | actives 0.55% (n = 370,000); further: 0% = vehicle wells with enzyme and 100% = no enzyme wells
RecA splice inh: Mtb RecA intein splicing inhibitors, primary screen, biochemical, fluorescence, HTS; Protein RecA (Mycobacterium tuberculosis (strain ATCC 25618 / H37Rv)), P9WHJ3; cell-free RecA intein splicing; inhibition, % (test concentration not listed); actives 0.75% (n = 290,000); AID 2221, 2009; in the data active means inhibition above about 30%;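 further: 0% = vehicle wells and 100% = reference inhibitor control wells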
Target sequence (P9WHJ3 whole entry, looked up, canonical isoform): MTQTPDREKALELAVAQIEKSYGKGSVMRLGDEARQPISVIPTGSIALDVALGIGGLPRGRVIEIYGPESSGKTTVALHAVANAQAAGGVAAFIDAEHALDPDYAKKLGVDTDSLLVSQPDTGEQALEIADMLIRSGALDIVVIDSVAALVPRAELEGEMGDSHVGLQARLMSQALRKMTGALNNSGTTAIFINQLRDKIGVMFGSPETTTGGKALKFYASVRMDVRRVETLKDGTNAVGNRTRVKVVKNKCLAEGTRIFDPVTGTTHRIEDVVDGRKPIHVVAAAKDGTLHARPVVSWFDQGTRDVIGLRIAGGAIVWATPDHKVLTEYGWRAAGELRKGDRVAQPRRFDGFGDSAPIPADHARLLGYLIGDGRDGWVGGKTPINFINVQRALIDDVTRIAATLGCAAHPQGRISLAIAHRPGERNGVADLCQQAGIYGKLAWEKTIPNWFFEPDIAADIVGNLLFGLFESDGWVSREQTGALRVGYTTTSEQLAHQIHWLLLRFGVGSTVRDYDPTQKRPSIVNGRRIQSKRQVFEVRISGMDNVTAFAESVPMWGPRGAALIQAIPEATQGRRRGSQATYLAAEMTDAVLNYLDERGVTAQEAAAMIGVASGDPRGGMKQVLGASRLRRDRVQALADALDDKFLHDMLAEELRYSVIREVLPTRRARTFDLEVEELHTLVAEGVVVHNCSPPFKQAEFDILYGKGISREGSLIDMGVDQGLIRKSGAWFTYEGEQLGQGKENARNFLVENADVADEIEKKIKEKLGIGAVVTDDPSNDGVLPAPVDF
GDH-TPI counter: GDH-TPI coupling enzyme inhibitors, primary screen, artefact control for M. tuberculosis FBA inhibitor project, biochemical, absorbance, full deck; GDH-TPI coupled enzyme counterscreen, NADH absorbance; inhibition, % at 4.8 µM; actives 1.2% (n = 360,000); AID 588335, 2011;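 further: 0% = DMSO wells and 100% = wells lacking the enzyme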
DUSP3 inh: VHR1 phosphatase inhibitors, primary screen, biochemical, absorbance, uHTS. actives 0.52% (n = 290,000). recombinant VHR phosphatase, pNPP absorbance. Dual specificity protein phosphatase 3 (Homo sapiens), P51452. inhibition, % at 13.3 µM; in the data active means inhibition above about 50%
FBA Mtb inh: Mtb FBA enzyme inhibitors, primary screen, biochemical, fluorescence, strain H37Rv; actives 2.3% (n = 360,000); Fructose-bisphosphate aldolase (Mycobacterium tuberculosis (strain ATCC 25618 / H37Rv)), …; purified M. tuberculosis FBA, fluorescence read-out; inhibition, % at 1 µM; in the data active means inhibition above about 27%;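 further: 0% = vehicle and 100% = reference inhibitor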
The depositor's hits bear a star. The list is not random: actives were taken first. Their share in the collection is about 4.7%. Unless noted, no stated cut-off is given here; in the data, active means inhibition above about 30%; inactive means the rest.

What do the screens show for `COc1ccc(Cc2nnc3n2N=C(c2cc4ccccc4o2)CS3)cc1OC`?
3CLpro inhibitor: -3; CCHF vOTU inh: 6; RecA splice inh: 1; GDH-TPI counter: 41*; FBA Mtb inh: -2

Results for CC(Sc1ccsc1[N+](=O)[O-])C(=O)NCCc1ccc(Cl)cc1 (stereo unspecified) ?
3CLpro inhibitor: -2; CCHF vOTU inh: 15; GDH-TPI counter: 14; DUSP3 inh: 17; FBA Mtb inh: -6

What do the screens show for `CNc1ccc(/C=C\CCCO)cn1`?
CCHF vOTU inh: -102; GDH-TPI counter: 23; FBA Mtb inh: 115*

How did COc1ccc(CCn2c(=N)c(C(=O)NC3CCCCC3)cc3c(=O)n4ccccc4nc32)cc1 do in these assays?
3CLpro inhibitor: 1; CCHF vOTU inh: 14; RecA splice inh: -2; GDH-TPI counter: 8; DUSP3 inh: 15; FBA Mtb inh: 3

What do the screens show for `COc1ccc(/C(O)=C2/C(=O)C(=O)N(c3ccccn3)C2c2ccc(F)cc2)cc1` (stereo unspecified)?
3CLpro inhibitor: 0; CCHF vOTU inh: 3; RecA splice inh: -3; GDH-TPI counter: 1; DUSP3 inh: -2; FBA Mtb inh: -1

What do the screens show for `Cc1ccc(/C=C2\C(=N)N3N=C(CC(=O)N4CCOCC4)SC3=NC2=O)o1`?
3CLpro inhibitor: -2; CCHF vOTU inh: 27; RecA splice inh: 4; GDH-TPI counter: 45*; DUSP3 inh: 15; FBA Mtb inh: 5

Results for CCN(CC)C(=O)COc1cc(C)cc2oc(=O)cc(-c3ccccc3)c12 ?
3CLpro inhibitor: -2; CCHF vOTU inh: 11; RecA splice inh: -3; GDH-TPI counter: 0; DUSP3 inh: 3; FBA Mtb inh: 2

Results for O=C(c1ccc2c(c1)OCO2)[C@@H]1[C@@H]2C(=O)N(C3CCCCC3)C(=O)[C@@H]2C2c3ccccc3C=CN21 (stereo partly specified) ?
3CLpro inhibitor: 2; CCHF vOTU inh: 7; RecA splice inh: 4; GDH-TPI counter: 7; DUSP3 inh: -13; FBA Mtb inh: -1

Results for CN(Cc1ccc(Cl)cc1)C(=O)CCl ?
3CLpro inhibitor: -5; CCHF vOTU inh: -11; RecA splice inh: 63*; GDH-TPI counter: 0; DUSP3 inh: 20; FBA Mtb inh: -1

What do the screens show for `CCCCc1nnc(NC(=O)c2ccc(N3CCCC3=O)cc2)s1`?
CCHF vOTU inh: 3; RecA splice inh: -3; GDH-TPI counter: 4; FBA Mtb inh: 5

What do the screens show for `COc1cc(-n2c(N)c(C(=O)NCc3ccco3)c3nc4ccccc4nc32)cc(OC)c1OC`?
3CLpro inhibitor: 3; CCHF vOTU inh: -13; GDH-TPI counter: 12; DUSP3 inh: -17; FBA Mtb inh: 14

How did O=C(O)C1CCN(S(=O)(=O)c2ccc(N3CCC(O)CC3)c([N+](=O)[O-])c2)CC1 do in these assays?
3CLpro inhibitor: -5; CCHF vOTU inh: 22; RecA splice inh: -1; GDH-TPI counter: -1; DUSP3 inh: -16; FBA Mtb inh: -4

Results for COc1cccc(N=c2oc3cc(O)ccc3cc2C(=O)NCC2CCCO2)c1 (stereo unspecified) ?
3CLpro inhibitor: 3; CCHF vOTU inh: -180; GDH-TPI counter: -1; DUSP3 inh: -15; FBA Mtb inh: active

What do the screens show for `O=C(O)CC1Sc2nnc(COc3ccc(Cl)cc3)n2N=C1c1ccccc1` (stereo unspecified)?
3CLpro inhibitor: 10; CCHF vOTU inh: 21; RecA splice inh: -1; GDH-TPI counter: -2; DUSP3 inh: 12; FBA Mtb inh: -10

How did Cc1cccn2c(=O)c3cc(C(=O)NCc4ccccc4)c(=N)n(CCCN4CCOCC4)c3nc12 do in these assays?
CCHF vOTU inh: -178; GDH-TPI counter: 6; FBA Mtb inh: 125*

How did O=S(=O)(Nc1ccc(N2CCOCC2)cc1)c1cccs1 do in these assays?
3CLpro inhibitor: 0; CCHF vOTU inh: 9; RecA splice inh: -1; GDH-TPI counter: 6; DUSP3 inh: -7; FBA Mtb inh: -1

How did CN1C(=O)C(Cc2ccccc2)C(=O)N(C)C1=O do in these assays?
CCHF vOTU inh: -1; GDH-TPI counter: -4; FBA Mtb inh: 0

What do the screens show for `CCOC(=O)c1cnc(-c2ccccc2)nc1C(F)(F)F`?
3CLpro inhibitor: 1; CCHF vOTU inh: -7; RecA splice inh: -1; GDH-TPI counter: 2; DUSP3 inh: 29; FBA Mtb inh: 6

Results for Cc1cc(=O)oc2cc(OCC(=O)Nc3nccs3)ccc12 ?
3CLpro inhibitor: 3; CCHF vOTU inh: -1; RecA splice inh: 0; GDH-TPI counter: 21; DUSP3 inh: 20; FBA Mtb inh: 14

How did COc1cc([N+](=O)[O-])cc(/C=N/NC(=O)c2ccc(C)nc2)c1O do in these assays?
3CLpro inhibitor: 4; CCHF vOTU inh: 3; RecA splice inh: 6; GDH-TPI counter: 37*; DUSP3 inh: -4; FBA Mtb inh: -12

How did COc1ccc(NC(=O)C2CCN(S(=O)(=O)c3c(C)noc3/C=C/N(C)C)CC2)cc1 do in these assays?
3CLpro inhibitor: -3; CCHF vOTU inh: 16; RecA splice inh: -3; GDH-TPI counter: 37*; DUSP3 inh: 17; FBA Mtb inh: -5

How did C(=C\c1ccco1)/c1nc2ccccc2[nH]1 do in these assays?
3CLpro inhibitor: 4; CCHF vOTU inh: -7; RecA splice inh: -5; GDH-TPI counter: 28; DUSP3 inh: -1; FBA Mtb inh: 23

What do the screens show for `COC(=O)c1ccc(CN2C(=O)[C@]3(OCCC=C[C@H]3C)c3cc(OC)ccc32)cc1`?
CCHF vOTU inh: 9

How did Cc1cccc2cc(-c3nc4ccc(C(=O)O)cc4[nH]3)c(=O)oc12 do in these assays?
3CLpro inhibitor: 1; RecA splice inh: inactive; GDH-TPI counter: 31*; DUSP3 inh: 40; FBA Mtb inh: 34*

What do the screens show for `O=C(O)c1cccc(-c2nc3ccccc3[nH]2)c1`?
3CLpro inhibitor: 3; CCHF vOTU inh: -4; RecA splice inh: -3; GDH-TPI counter: 7; DUSP3 inh: -5; FBA Mtb inh: 112*

What do the screens show for `O=C1CS/C(=C\[N+](=O)[O-])N1c1ccc(OC(F)(F)F)cc1`?
3CLpro inhibitor: 3; CCHF vOTU inh: 8; RecA splice inh: 36*; GDH-TPI counter: 3; DUSP3 inh: 21; FBA Mtb inh: -5

Results for CC(OC(=O)/C(C#N)=C/c1ccco1)C(=O)N(C)c1ccccc1 (stereo unspecified) ?
CCHF vOTU inh: 4; GDH-TPI counter: 32*; FBA Mtb inh: -5

How did Cc1ccn2cc(-c3ccc(NC(=O)c4ccco4)cc3)nc2c1 do in these assays?
3CLpro inhibitor: -3; CCHF vOTU inh: 0; RecA splice inh: 2; GDH-TPI counter: 33*; DUSP3 inh: -1; FBA Mtb inh: 0

How did Cc1ccc(CNc2nc(N)c([N+](=O)[O-])c(NCCO)n2)cc1 do in these assays?
3CLpro inhibitor: 4; CCHF vOTU inh: 15; RecA splice inh: 1; GDH-TPI counter: 52*; DUSP3 inh: 28; FBA Mtb inh: -3
